From PubChem BioAssay (EPA / NIEHS)
Activity calls are given as the source filed them. How the source made its calls: active means hit-call score of the fitted dose curve at least 0.9, where 1 is the maximum; inactive means score below 0.9.

Assay: APR_HepG2_CellCycleArrest_72hr: Apredica 72-hour HepG2 Assay for Cell Cycle Arrest (AID 2282914)
Conditions: high-content imaging, actives raise or lower the signal
Experimental: APR_HepG2_72hr is a cell-based, multiplexed-readout assay that uses HepG2, a human liver cell line, with measurements taken at 72 hours after chemical dosing in a 384-well plate.APR_HepG2_CellCycleArrest_72hr is one of 10 assay component(s) measured or calculated from the APR_HepG2_72hr assay. It is designed to make measurements of cell phenotype, a form of morphology reporter, as detected with fluorescence intensity signals by HCS Fluorescent Imaging technology.Data from the assay component APR_HepG2_CellCycleArrest_72hr was analyzed into 1 assay endpoint. This assay endpoint, APR_HepG2_CellCycleArrest_72hr, was analyzed with bidirectional fitting relative to DMSO as the negative control and baseline of activity. Using a type of morphology reporter, measures of all nuclear dna for gain or loss-of-signal activity can be used to understand the signaling at the pathway-level as they relate to the gene . Furthermore, this assay endpoint can be referred to as a primary readout, because this assay has produced multiple assay endpoints where this one serves a signaling function. To generalize the intended target to other relatable targets, this assay endpoint is annotated to the cell cycle intended target family, where the subfamily is arrest.
Cells were treated with dimethyl sulfoxide (DMSO) as a solvent control at a final concentration of 0.5% v/v or with compounds in DMSO with a resulting final DMSO concentration of 0.5% v/v. Compound treatment was done at concentrations of 0.39, 0.78, 1.56, 3.12, 6.24, 12.5, 25, 50, 100, and 200 uM in duplicate on each plate. Cells were treated with compounds for 1, 24, or 72 hr. Carbonyl […] m-chloro-phenylhydrazone (CCCP) and taxol were used as positive controls for mitochondrial function and cytoskeletal stability, respectively; DMSO served as the negative control for this experiment. Cells were fixed by the direct addition of 50 uL formaldehyde in Hank's Balanced Salt Solution (HBSS) to a final concentration of 3.7%. After incubation in the fixation medium for 30 min at room temperature (293-298 K), cells were rinsed twice with HBSS and treated with cell permeabilization buffer (16 uL of 0.5% Triton X-100) for 10 min at room temperature (293-298 K) before labeling. For mitochondrial membrane potential and mitochondrial measurements, pre-fixed cells were incubated with 50 uL of MitoTracker Red CMXRos (Invitrogen) at a concentration of 250 nM for 30 min before fixation. In the remaining cases, post-fixed cells were labeled by incubation with a multiplexed mixture of primary antibodies in HBSS for 60 min at room temperature (293-298 K) to detect immunoreactivity of c-Jun (1:500), phospho-histone H3 (1:100), phospho-histone H2A.x (1:200), p53 (1:400), alpha-tubulin (1:200) and Hoechst 33342 (2 ug/mL). Cells were labeled for multiplexed imaging on two separate plates: a) Hoechst 33342, MitoTracker Red, phospho-histone H3, and alpha-tubulin, and b) Hoechst 33342, phospho-histone H2A.x, and c-Jun. A final rinse with HBSS (50 uL) was performed before analysis. The primary and secondary antibodies for the proteins were phospho-histone H3 (rabbit anti-phospho-histone H3 and FITC-donkey anti-rabbit IgG), phospho-histone H2A.x (mouse anti-phospho-histone H2A.x and FITC-donkey anti-mouse IgG), c-Jun (rabbit anti-phospho-c-Jun and Cy3-donkey anti-rabbit IgG), p53 (sheep anti-p53 and Cy5-donkey anti-sheep IgG), alpha-tubulin (mouse anti-alpha-tubulin and Cy5-donkey anti-mouse IgG). These antibodies are available as the CellCiphr HepG2 assay kit (Millipore).Digital images of each well were captured using a Cellomics ArrayScan VTI (Thermo Scientific Cellomics) (0.8 NA objective, 0.63x optical coupler, and XF-93 filter set) at 20x magnification. The images were acquired using the autofocus feature of the ArrayScan instrument, which entails the following steps. First, the camera focuses on channel 1 (Hoechst 33342), where nuclei are identified. Second, a Z offset of 1 um is used for capturing mitochondria (MitoTracker Red). […]
With `ClC1=C(Cl)[C@]2(Cl)[C@@H]3[C@@H](Cl)[C@H]4O[C@H]4[C@@H]3C1(Cl)C2(Cl)Cl` the AC50 was 86.3 µM (active). For `O=S(=O)(O)C(F)(F)C(F)(F)C(F)(F)C(F)(F)F`, the outcome was “inactive”. For `COS(=O)(=O)OC`, the outcome was “inactive”. In the case of `C[C@]12CCC(=O)C=C1CC[C@@H]1[C@@H]2CC[C@@]2(C)[C@H]1CC[C@]2(C)O`, the outcome is reported as “inactive”. In the case of `O=NN(c1ccccc1)c1ccccc1`, the outcome is reported as “inactive”. With `Clc1ccc(C(c2ccccc2Cl)C(Cl)(Cl)Cl)cc1` (stereo not given) the AC50 was 24.6 µM (active). For `O=C(NC(=O)c1cc(F)c(F)cc1Cl)Nc1cc(F)ccc1N1CCC(C(=O)O)CC1`, the outcome was “inactive”. For `O=C(NC(=O)c1c(F)cccc1F)Nc1cc(Cl)c(OC(F)(F)C(F)F)c(Cl)c1`, the outcome was “inactive”. In the case of `CC#Cc1cc(C)nc(Nc2ccccc2)n1`, the AC50 is reported as 96.1 µM (active). For `CCOC(=O)C(O)(c1ccc(Cl)cc1)c1ccc(Cl)cc1`, the AC50 was 44.7 µM (active). For `CCCN(CCC)N=O`, the outcome was “inactive”. With `CCC(C)(c1ccc(O)cc1)c1ccc(O)cc1` the outcome was “inactive”. With `O=C(O)C(F)(F)C(F)(F)C(F)(F)C(F)(F)C(F)(F)C(F)(F)C(F)(F)C(F)(F)C(F)(F)F` the AC50 was 66.8 µM (active). In the case of `CCOP(=S)(OCC)SCSC(C)(C)C`, the outcome is reported as “inactive”. For `Oc1c(Cl)c(Cl)c(Cl)c(Cl)c1Cl`, the AC50 was 60.8 µM (active). For `O=C(O)C(F)(F)C(F)(F)C(F)(F)C(F)(F)C(F)(F)C(F)(F)C(F)(F)C(F)(F)F`, the outcome was “inactive”. For `c1cc2ccc3cccc4ccc(c1)c2c34`, the outcome was “inactive”. In the case of `CCCCCCCCCc1ccc(O)cc1`, the outcome is reported as “inactive”. With `CCC(C)c1cc([N+](=O)[O-])cc([N+](=O)[O-])c1O` (stereo not given) the AC50 was 75.8 µM (active). In the case of `CO/C=C(/C(=O)OC)c1ccccc1COc1cccc(C(F)(F)F)n1`, the outcome is reported as “inactive”. In the case of `CC(C)C(=O)OCC(C)(C)C(OC(=O)C(C)C)C(C)C` (stereo not given), the outcome is reported as “inactive”. In the case of `ClC(Cl)=C(c1ccc(Cl)cc1)c1ccc(Cl)cc1`, the AC50 is reported as 17 µM (active). In the case of `N#Cc1ccc(N(CC(N)=O)CC(F)(F)F)cc1C(F)(F)F`, the outcome is reported as “inactive”. With `O=C(O)C(F)(F)C(F)(F)C(F)(F)C(F)(F)C(F)(F)F` the outcome was “inactive”. In the case of `CC(C)(c1ccccc1)c1ccc(O)cc1`, the outcome is reported as “inactive”. In the case of `CCSC(=O)N(CC)C1CCCCC1`, the outcome is reported as “inactive”. For `CC(C)(O)C(=O)Nc1ccc([N+](=O)[O-])c(C(F)(F)F)c1`, the outcome was “inactive”. In the case of `C=CC(N)=O`, the outcome is reported as “inactive”. In the case of `O=C(N[C@H]1CN2CCC1CC2)c1cc2ccoc2cn1`, the outcome is reported as “inactive”. With `CCC(=O)O[C@H]1CC[C@H]2[C@@H]3CCC4=CC(=O)CC[C@]4(C)[C@H]3CC[C@]12C` the outcome was “inactive”. In the case of `c1ccc(-c2ccccc2)cc1`, the outcome is reported as “inactive”. In the case of `CN(C)CCO`, the outcome is reported as “inactive”. For `Cc1cccc(C)c1N`, the outcome was “inactive”. For `Cc1ccccc1O`, the outcome was “inactive”. With `C[C@]12CCC(=O)C=C1CC[C@@H]1[C@@H]2CC[C@]2(C)C(=O)CC[C@@H]12` the outcome was “inactive”. With `Cc1ccccc1[N+](=O)[O-]` the outcome was “inactive”. In the case of `Clc1ccc(C(Cl)(Cl)Cl)cc1`, the outcome is reported as “inactive”. In the case of `ClC1=C(Cl)[C@]2(Cl)[C@@H]3[C@H]4C[C@H]([C@@H]5O[C@H]45)[C@@H]3[C@@]1(Cl)C2(Cl)Cl`, the outcome is reported as “inactive”. For `NS(=O)(=O)C(F)(F)C(F)(F)C(F)(F)C(F)(F)C(F)(F)C(F)(F)C(F)(F)C(F)(F)F`, the AC50 was 46.1 µM (active). For `Cc1ccc(O)c(C)c1`, the outcome was “inactive”.
